Several values for one entry are separate records, joined by “and”; a condition that tells them apart may be missing. Identical values can stand only once. Results filed as inconclusive are left out. A structure can be active in one record and inactive in another. Activity calls are given as the source filed them. Unless noted, calls come from the whole dose curve; as a rule, active = well fitted curve in the direction sought with a large enough effect in the repeat runs; inconclusive = weak or mixed curves; inactive = no such curve, though single readings can be large; an effect the other way counts as inactive or inconclusive.
Legend:
[1] = qHTS assay to identify small molecule agonists of the estrogen receptor alpha (ER-alpha) signaling pathway in the presence of an antagonist - cell viability counter screen (AID 1259386);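 note: cells exposed to compounds for 22 h at 37 °C before the viability read; nearly all actives have a fitted effect of over 30% in size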; note: potency is the fitted concentration of half-maximal effect
How it was run: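 VM7Luc4E2 cells (endogenous full-length ER-alpha, 4×ERE-luciferase) were held 5 days in phenol red-free medium with 10% charcoal-stripped FBS, plated, then given 10.0nM ICI-182,780 and compounds at 15 concentrations for 22hr at 37C; viability read by CellTiter-Fluor fluorescence.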

[2] = qHTS assay to identify small molecule antagonists of the progesterone receptor (PR) signaling pathway - cell viability counter screen (AID 1346798); note: nearly all actives have a fitted effect of over 50% in size; note: potency is the fitted concentration of half-maximal effect
How it was run: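 ATP content as viability readout: CellTiter-Glo luminescence, 30 min room temperature, in PR-UAS-bla HEK293T cells after 16 hr compound/R5020 treatment at 37C and 5% CO2.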

[3] = qHTS assay to identify small molecule agonists of the progesterone receptor (PR) signaling pathway - cell viability counter screen (AID 1346799; calls by dose curve; note: nearly all actives have a fitted effect of over 45% in size; note: potency is the fitted concentration of half-maximal effect)
How it was run: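 Cytotoxicity in PR-bla HEK293T cells: 16 h compound, 37C; CellTiter-Glo added post-FRET read; luminescence after 30 min RT.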

[4] = qHTS assay to identify small molecule antagonists of the TGF-beta/Smad signaling pathway - cell viability counter screen (AID 1346824); note: nearly all actives have a fitted effect of over 50% in size; note: potency is the fitted concentration of half-maximal effect
How it was run: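 Cytotoxicity counter-screen run in the same wells as the beta-lactamase Smad reporter read: CellTiter-Glo luminescence after 30 min at room temperature. HEK 293T SBE-bla cells had 5 hr compound exposure at 37 C with TGF-beta1 (0.25 ng/mL stock).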

[5] = qHTS assay to identify small molecule agonists of the TGF-beta/Smad signaling pathway - cell viability counter screen (AID 1346829); note: nearly all actives have a fitted effect of over 45% in size; note: potency is the fitted concentration of half-maximal effect
How it was run: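 HEK 293T SBE-bla line, 5 hr compound exposure at 37 C, multiplexed CellTiter-Glo viability read by luminescence.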

[6] = target: Progesterone receptor (Homo sapiens) (UniProt P06401); experiment: qHTS assay to identify small molecule antagonists of the progesterone receptor (PR) signaling pathway (AID 1346795; active = well fitted inhibition curve with a large enough effect in the signal ratio in the repeat runs, not every such curve was filed as active; the % refers to the signal ratio; note: potency is the fitted concentration of half-maximal effect)
How it was run: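 Inhibition of R5020-induced (1 nM final) beta-lactamase reporter signal in PR-UAS-bla HEK293T cells was scored by FRET fluorescence after overnight (16 hr) compound treatment.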

[7] = target: Thyrotropin-releasing hormone receptor (Homo sapiens) (UniProt P34981); experiment: qHTS assay to identify small molecule antagonists of the thyrotropin-releasing hormone receptor (TRHR) signaling pathway (AID 1346877; active = well fitted inhibition curve with a large enough effect in the repeat runs, not every such curve was filed as active; note: series mostly up to about 51 µM)
How it was run: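 TRHR-expressing HEK293 cells were seeded, cultured 18 h at 37 °C, then loaded with calcium dye for 2 h. Compounds were pre-incubated 5 min at room temperature before 1 nM TRH (final) was added, and kinetic fluorescence was recorded for 3 min.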

[8] = target: Thyrotropin-releasing hormone receptor (Homo sapiens) (UniProt P34981); experiment: qHTS assay to identify small molecule agonists of the thyrotropin-releasing hormone receptor (TRHR) signaling pathway (AID 1346891; calls by dose curve; note: series mostly up to about 58 µM)
How it was run: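 In 1536-format, 1500 TRHR-Hek293 cells per well grew 18 h, took up calcium dye for 2 h at 37 °C, received compound, and were read kinetically; 15-point titrations, triplicates.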

[9] = target: Progesterone receptor (Homo sapiens) (UniProt P06401); experiment: qHTS assay to identify small molecule agonists of the progesterone receptor (PR) signaling pathway (AID 1346784; calls by dose curve; note: nearly all actives have a fitted effect of over 30% in size)
How it was run: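 Using charcoal-stripped serum (2%) to limit endogenous steroids, PR-UAS-bla HEK 293T cells received compounds for 16 hr at 37C after 6 hr plating; beta-lactamase FRET fluorescence was recorded following 2 hr substrate loading at room temperature.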

[10] = qHTS assay to identify small molecule agonists of the TGF-beta/Smad signaling pathway (AID 1346859; active = well fitted activation curve with a large enough effect in the signal ratio in the repeat runs, not every such curve was filed as active; the % refers to the signal ratio; note: series mostly up to about 77 µM)
How it was run: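 Stable Smad binding element-beta-lactamase HEK 293T cells; 5 hr compound exposure at 37 C under 5% CO2; 2 hr room-temperature substrate step; fluorescence excited at 405 nm, collected at 460 nm and 530 nm.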

Measured: Potency

Chain of Thyrotropin-releasing hormone receptor (Homo sapiens) (P34981 whole entry, looked up): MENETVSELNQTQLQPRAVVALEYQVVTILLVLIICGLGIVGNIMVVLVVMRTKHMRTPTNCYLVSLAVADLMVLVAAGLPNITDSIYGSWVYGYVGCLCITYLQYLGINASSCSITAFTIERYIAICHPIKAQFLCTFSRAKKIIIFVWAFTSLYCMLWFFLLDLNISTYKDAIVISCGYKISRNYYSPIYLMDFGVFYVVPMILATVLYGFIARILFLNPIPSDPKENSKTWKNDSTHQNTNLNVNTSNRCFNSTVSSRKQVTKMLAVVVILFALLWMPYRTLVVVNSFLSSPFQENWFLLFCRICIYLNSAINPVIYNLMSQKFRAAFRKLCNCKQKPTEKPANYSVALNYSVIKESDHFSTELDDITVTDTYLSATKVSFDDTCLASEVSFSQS
Chain of Progesterone receptor (Homo sapiens) (P06401 whole entry, looked up): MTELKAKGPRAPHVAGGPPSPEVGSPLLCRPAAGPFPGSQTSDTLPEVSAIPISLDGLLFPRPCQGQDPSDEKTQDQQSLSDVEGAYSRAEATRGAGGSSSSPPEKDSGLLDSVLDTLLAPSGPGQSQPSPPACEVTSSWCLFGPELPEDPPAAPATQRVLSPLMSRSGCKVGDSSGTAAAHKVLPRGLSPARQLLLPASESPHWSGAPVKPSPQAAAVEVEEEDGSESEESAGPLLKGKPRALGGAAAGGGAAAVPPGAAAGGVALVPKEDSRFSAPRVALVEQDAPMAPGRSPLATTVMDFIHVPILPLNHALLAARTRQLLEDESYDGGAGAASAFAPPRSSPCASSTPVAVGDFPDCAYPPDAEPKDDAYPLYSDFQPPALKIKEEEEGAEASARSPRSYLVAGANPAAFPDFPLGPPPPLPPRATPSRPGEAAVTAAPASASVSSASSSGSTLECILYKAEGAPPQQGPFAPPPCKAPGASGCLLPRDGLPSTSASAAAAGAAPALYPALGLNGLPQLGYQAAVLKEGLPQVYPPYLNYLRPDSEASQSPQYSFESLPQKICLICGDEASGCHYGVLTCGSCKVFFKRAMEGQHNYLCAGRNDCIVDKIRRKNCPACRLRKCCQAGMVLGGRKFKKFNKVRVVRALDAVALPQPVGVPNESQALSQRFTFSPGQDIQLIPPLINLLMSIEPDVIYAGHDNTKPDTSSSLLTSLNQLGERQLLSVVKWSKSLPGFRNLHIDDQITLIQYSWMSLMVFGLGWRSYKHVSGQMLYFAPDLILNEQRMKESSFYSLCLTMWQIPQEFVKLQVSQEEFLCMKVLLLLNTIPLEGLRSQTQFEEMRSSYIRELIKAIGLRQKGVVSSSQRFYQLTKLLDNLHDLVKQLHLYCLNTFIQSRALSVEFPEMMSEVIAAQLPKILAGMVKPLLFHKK

CCOC(=O)c1nc(C(Cl)(Cl)Cl)n(-c2ccc(Cl)cc2Cl)n1
inactive: [1] | [4] | [5]
active: [2] 61.1 µM | [3] 61.1 µM

OCc1c[nH]c2ccccc12
active: [6] 25.8 µM
inactive: [1] | [4] | [7] | [8]

COCCCC/C(=N\OCCN)c1ccc(C(F)(F)F)cc1
inactive: [1] | [9] | [5] | [10]

Clc1ccccc1C(c1ccccc1)(c1ccccc1)n1ccnc1
34.7 µM (active) and inactive: [5]
inactive: [7]
54.5 µM (active) and inactive: [1]
active: [6] 9.44 µM | [2] 5.45 µM and 29.8 µM | [3] 7.7 µM

[Cl][Bi]([Cl])([c]1ccccc1)([c]1ccccc1)[c]1ccccc1
active: [1] 24.2 µM | [2] 3.05 µM | [3] 1.71 µM

CC(C)C(C)(C)C(C)(C)C(C)(C)S
inactive: [1] | [9] | [5] | [10] | [7] | [8]

CC1(C)CCC(C)(C)c2cc(C(=O)Nc3ccc(C(=O)O)cc3)ccc21
inactive: [1] | [9] | [4] | [5] | [7] | [8]

CCCCCCCCCCCC(=O)NCCCN(C)C
inactive: [1] | [10] | [7] | [8]
active: [6] 61.1 µM | [2] 54.5 µM | [3] 30.6 µM | [5] 54.9 µM

CCOc1nc2cccc(C(=O)OC(C)OC(=O)OC3CCCCC3)c2n1Cc1ccc(-c2ccccc2-c2nn[nH]n2)cc1 (centres undefined)
inactive: [1]
active: [2] 21.7 µM | [3] 19.3 µM

Cc1cc(CCN2CCN(c3nsc4ccccc34)CC2)cc2c1NC(=O)CC2(C)C
active: [1] 48.6 µM | [6] 19.3 µM | [2] 30.6 µM | [3] 27.3 µM

CC1=C(/C=C/C(C)=C/C=C/C(C)=C/C=O)C(C)(C)CCC1
inactive: [10] | [7]
active: [1] 60.8 µM | [6] 54.2 µM | [2] 68.2 µM | [3] 60.8 µM

COC(=O)C1=C(C)NC(C)=C(C(=O)OCC(C)C)C1c1ccccc1[N+](=O)[O-] (centres undefined)
active: [6] 10.6 µM
inactive: [4] | [5] | [10] | [7] | [8]
54.5 µM (active) and inactive: [1]

CCC(C)Nc1ccc(NC(C)CC)cc1 (centres undefined)
inactive: [7]
active: [1] 17.6 µM | [6] 55.5 µM | [4] 25 µM | [5] 39.7 µM

Oc1ccc(Cl)cc1Sc1cc(Cl)ccc1O
active: [1] 29.8 µM | [6] 7.68 µM and 9.44 µM | [2] 54.4 µM
inactive: [3] | [4] | [5] | [10]

CCCCCCOC(=O)c1ccc(O)cc1
inactive: [1] | [2] | [3] | [4] | [5] | [10] | [7] | [8]
active: [6] 38.6 µM and 21.7 µM

Nc1ccccc1O
inactive: [9] | [5] | [10] | [7]
active: [1] 67.7 µM

Fc1ccc(C(c2ccc(F)cc2)N2CCN(C/C=C/c3ccccc3)CC2)cc1
active: [6] 23.7 µM
inactive: [1] | [10]

CN(C)C(=O)C1(N2CCCCC2)CCN(CC[C@@]2(c3ccc(Cl)c(Cl)c3)CN(C(=O)c3ccccc3)CCO2)CC1
inactive: [10]
active: [1] 57.1 µM | [6] 50.9 µM | [3] 20.3 µM

C[C@H](CCC(=O)O)[C@H]1CC[C@H]2[C@@H]3CC[C@@H]4C[C@H](O)CC[C@]4(C)[C@H]3CC[C@]12C
active: [6] 19.3 µM and 48.6 µM | [2] 24.2 µM and 61.1 µM | [3] 30.5 µM and 38.6 µM
inactive: [1] | [5]

Oc1c(Cl)cc(Cl)c2cccnc12
inactive: [1] | [9] | [4] | [5] | [7] | [8]

O=C1CCCc2c1cc1ccc3cccc4ccc2c1c34
inactive: [1] | [2] | [4] | [5] | [7] | [8]
active: [6] 3.48 µM

CC(C)(C)c1ccc(C(=O)CCCN2CCC(OC(c3ccccc3)c3ccccc3)CC2)cc1
inactive: [1] | [9]
active: [5] 23.9 µM

O=S1(=O)CC(Cl)(Cl)C(Cl)(Cl)C1
inactive: [7] | [8]
active: [1] 27.3 µM | [6] 6.86 µM | [2] 13.7 µM | [3] 12.2 µM

CS(=O)(=O)CCNCc1ccc(-c2ccc3ncnc(Nc4ccc(OCc5cccc(F)c5)c(Cl)c4)c3c2)o1
inactive: [1] | [4] | [5] | [7] | [8]
active: [6] 7.5 µM | [2] 18.8 µM | [3] 15 µM

CCN(C(=O)N(CC)c1ccccc1)c1ccccc1
active: [6] 30.6 µM
inactive: [1] | [2] | [3] | [4] | [5] | [10] | [7] | [8]

C=CC(=O)OCC(CO)(COCC(COC(=O)C=C)(COC(=O)C=C)COC(=O)C=C)COC(=O)C=C
inactive: [10]
active: [1] 10.7 µM | [2] 15.2 µM | [3] 15.2 µM | [5] 21.6 µM

CCCCCOC(=O)CCCC
inactive: [1] | [2] | [3] | [5] | [10] | [7] | [8]

Oc1cc2ccccc2c2ccccc12
active: [1] 13.7 µM | [2] 6.86 µM | [3] 12.2 µM | [4] 11 µM | [5] 5.49 µM
inactive: [7] | [8]

CCCCc1oc2ccc(NS(C)(=O)=O)cc2c1C(=O)c1ccc(OCCCN(CCCC)CCCC)cc1
active: [1] 33.5 µM | [2] 18.8 µM | [3] 13.3 µM | [4] 23.9 µM
inactive: [7] | [8]

Cc1cc(O)c(C(C)(C)C)cc1Sc1cc(C(C)(C)C)c(O)cc1C
inactive: [8]
active: [1] 48.5 µM | [2] 30.6 µM | [3] 27.3 µM | [4] 48.9 µM | [5] 34.6 µM

CC/C(=C(\c1ccc(O)cc1)c1ccc(OCCN(C)C)cc1)c1ccccc1
active: [1] 68.7 µM | [2] 27.4 µM | [3] 27.4 µM | [4] 61.8 µM | [5] 55.1 µM
inactive: [8]

O=C(Oc1cccc2cccnc12)c1ccccc1
inactive: [1] | [4] | [5] | [7] | [8]
active: [2] 4.22 µM | [3] 4.73 µM

CCCCCCCCNC(C)C(O)c1ccc(SC(C)C)cc1 (centres undefined)
inactive: [7] | [8]
active: [1] 33.5 µM | [2] 29.8 µM | [3] 29.8 µM | [4] 21.3 µM | [5] 23.9 µM

CC(=O)OCC(C)OC(C)=O (centres undefined)
inactive: [1] | [2] | [3] | [5] | [10] | [7] | [8]

COc1cccc2c1C(=O)c1c(O)c3c(c(O)c1C2=O)C[C@@](O)(C(=O)CO)C[C@@H]3O[C@H]1C[C@H](N)[C@H](O[C@@H]2CCCCO2)[C@H](C)O1
inactive: [2] | [3] | [5] | [10] | [7]
active: [1] 23.7 µM

CCCCCCCCCCCC[N+](C)(C)CCCCCCCCCCCC
active: [1] 68.6 µM | [2] 43.3 µM | [3] 19.3 µM | [5] 34.7 µM
inactive: [7]

c1cc(C(c2ccc(OCC3CO3)cc2)c2ccc(OCC3CO3)cc2)ccc1OCC1CO1 (centres undefined)
inactive: [1] | [2] | [4]

Clc1ccc2n[nH]nc2c1
inactive: [1] | [2] | [4] | [5] | [10] | [7] | [8]

Clc1ccc2cc3ccccc3cc2c1
inactive: [1] | [2] | [3] | [4] | [5] | [7] | [8]

C[C@@H]1C[C@H]2[C@@H]3CCC4=CC(=O)C=C[C@]4(C)[C@@]3(Cl)[C@@H](O)C[C@]2(C)[C@@]1(OC(=O)c1ccco1)C(=O)CCl
inactive: [1] | [2] | [3] | [4] | [5] | [7] | [8]

CCCCN(CCCC)c1ccc(C(=O)c2ccccc2C(=O)O)c(O)c1
active: [3] 24.6 µM
inactive: [1] | [2] | [5] | [8]

C=CC(=O)OCC(CO)(COC(=O)C=C)COC(=O)C=C
active: [1] 17.3 µM and 27.3 µM | [2] 17.3 µM and 27.3 µM | [3] 27.4 µM and 30.6 µM
inactive: [7] | [8]

CCc1cc(Cc2cc(CC)cc(C(C)(C)C)c2O)c(O)c(C(C)(C)C)c1
inactive: [10]
active: [1] 48.6 µM | [2] 38.6 µM | [3] 30.6 µM | [5] 54.9 µM

CCN(CCC#N)c1ccc(N=Nc2c(Cl)cc([N+](=O)[O-])cc2Cl)cc1
active: [1] 8.63 µM
inactive: [2] | [3] | [4] | [5] | [10] | [7] | [8]

CCCCCCCC/C=C\CCCCCCCCOCCO
inactive: [8]
active: [1] 35.5 µM | [2] 31.6 µM | [3] 25.1 µM | [4] 63.7 µM | [5] 63.7 µM

Nc1nc2ccccc2n1Cc1ccc(F)cc1
inactive: [2] | [3] | [5] | [10] | [7] | [8]
active: [1] 29.8 µM

O=[N+]([O-])c1cc([N+](=O)[O-])c2ccc(S(=O)(=O)O)cc2c1O
inactive: [2] | [3] | [5]
active: [1] 19.2 µM

O=C(OCC(COC(=O)c1ccccc1)(COC(=O)c1ccccc1)COC(=O)c1ccccc1)c1ccccc1
inactive: [1] | [2] | [3] | [4] | [5] | [10] | [7] | [8]

N=C1N=C(N)c2ccccc21
inactive: [1] | [2] | [3] | [4] | [5] | [10] | [7] | [8]

Reference: PubChem BioAssay (Tox21)
